TROY NFkB inh: inhibitors of TROY-dependent NF-kB signaling; hit rate 0.98% among 360,000; Q293 LMP1-TROYcd NF-kB luciferase reporter, 4 h; inhibition, % at 10 µM; AID 1347056;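 active = compounds whose plate-normalised and pattern-corrected inhibition of the luciferase reporter signal at the single screening dose is 50% or more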
LMP1 NFkB inh: Epstein-Barr LMP1 NF-kappaB reporter inhibition | LMP1-induced NF-kappaB luciferase reporter cells, luminescence | inhibition, % at 12.5 µM | hit rate 0.69% among 350,000; in the data active = inhibition above about 41%; inconclusive = no clear call, values can overlap the other calls;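 note: 0% = neutral control wells and 100% = reference inhibitor control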
PAX8 inh HTS: lowers PAX8-driven luciferase in RMG-I cells. RMG-I TPO-luciferase reporter, SteadyGlo, 24 h. inhibition, % at 12.6 µM. hit rate 1.2% among 360,000;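 active = mean replicate inhibition at least 60% with every replicate also reaching 60%; inconclusive = only one of the two criteria is met; inactive = mean below 60% and not all replicates reaching 60%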;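 note: luciferase light reporting Pax8 driven TPO promoter activity; plate controls were median of neutral control wells for no effect and mitoxantrone controls for full effect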
EWS-Fli block: blocks EWS/Fli oncoprotein-driven transcription; hit rate 0.67% among 350,000; A673 NR0B1-luciferase reporter, viability-normalised; inhibition, % at 12.6 µM;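 active = mean inhibition of at least 50% after viability correction, with every replicate also passing that limit; inconclusive = mean reaches 50% but only one of two replicates passes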;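 note: firefly luciferase signal divided by Alamar Blue viability fluorescence both relative to DMSO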
TWEAK-Fn14 inh: blocks TWEAK-Fn14 interaction in a reporter cell assay. AID 1159606. hit rate 2% among 360,000. TWEAK-stimulated Fn14 reporter cells, luciferase luminescence, 8 h. inhibition, % at 10 µM; in the data active = inhibition above about 50%
LGR2 antag: Drosophila LGR2 receptor signaling inhibition; hit rate 0.35% among 380,000; HEK293 LGR2, CRE-luciferase, bursicon-stimulated, 4 h; inhibition, % at 9.99 µM;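 active = drop in luminescence signal, shown as inhibition above about 50% in the replicate tests, limit read from the data, passing the limit was not always enough; inconclusive = probably only some replicates passing the limit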;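 note: agonist challenge used bursicon conditioned medium at about half maximal strength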
An asterisk follows results filed as active; ? = inconclusive; nt = no result shown. Hits are enriched below; roughly 3.1% of the tested compounds scored in any of these assays.

SMILES | TROY NFkB inh | LMP1 NFkB inh | PAX8 inh HTS | EWS-Fli block | TWEAK-Fn14 inh | LGR2 antag
COC(=O)[C@]12CCCCC=C1N(Cc1ccc(Cl)cc1Cl)C(=O)[C@H](CC(=O)N1CCN(C(=O)c3ccco3)CC1)C2 | 23 | nt | 109* | -8 | 16 | 13
C/C(=N\Nc1cccc2cccnc12)c1ccc(N)cc1 | 62* | -38 | 4 | -85 | 50 | -37
CCCNC(=O)[C@@H]1[C@@H](CO)[C@@H]2Cn3c(ccc(-c4cccc(OC)c4)c3=O)[C@@H]2N1C | nt | nt | nt | 2 | nt | -9
Cc1cc(C)nc(Nc2cccc(C(F)(F)F)c2)n1 | -1 | 2 | 4 | 2 | -6 | -25
O=C(Nc1nccs1)C(c1ccccc1)N1CCCC1 (stereo unspecified) | 7 | -6 | 0 | -5 | 86* | 10
C=CCc1c(OC(C)=O)c2ccccc2n(C)c1=O | 14 | -10 | 29 | 2 | 55* | 14
C=C1C(=O)[C@]23C[C@H]1CC[C@H]2[C@]1(C)[C@@H](OC(C)=O)CC[C@@](C)(C(=O)O)[C@H]1C[C@@H]3OC(C)=O | -15 | nt | 86* | 10 | 46 | -3
COc1cc(C2C(C#N)=C(N)Oc3cc(O)ccc32)cc(OC)c1OC (stereo unspecified) | -7 | 7 | nt | nt | -3 | nt
CC1=C(C(=O)OCc2ccc3c(c2)OCO3)C(c2cccc([N+](=O)[O-])c2)NC(=O)N1 (stereo unspecified) | 49 | 11 | -16 | 2 | 75* | 33
COc1ccc2c(c1)-c1c(ssc1=S)C(C)(C)N2S(=O)(=O)c1ccc(C)cc1 | 21 | -10 | 20 | 28 | 21 | 2
COc1ccc(F)cc1-c1cc(NC=O)c2ncc(-c3cc(OC)c(OC)c(OC)c3)n2c1 | 47 | nt | 90* | 60* | 74* | 20
COc1ccc2ccccc2c1/C=N/NC(=O)c1cccc(Br)c1 | -26 | 6 | -9 | 5 | -19 | 6
COC(=O)C[C@H]1CC[C@H]2[C@@H](COc3ccc(NC(=O)c4cnccn4)cc3C(=O)N2C)O1 | nt | nt | -1 | -4 | nt | 10
COCC(=O)N1[C@@H](CO)[C@H](c2ccc(-c3ccccc3)cc2)C12CN(C(C)=O)C2 | nt | nt | -6 | 1 | nt | 2
O=C1c2cccc3c([N+](=O)[O-])ccc(c23)C(=O)N1c1nccs1 | 39 | 49* | nt | nt | -58 | nt
O=C(Cn1cc(C(F)(F)F)ccc1=O)Nc1ccc2c(c1)OCO2 | -5 | 0 | 95* | 0 | -8 | -11
Cc1ccc2nc(NC(=O)CSCC(=O)OCC(=O)c3ccccc3)sc2c1 | 73* | 20 | 25 | nt | 96* | 13
Cc1cccc(C(=O)NCC(=O)NC(C)CCc2ccccc2)c1 (stereo unspecified) | 1 | 7 | 2 | 5 | 14 | -3
O=C(N/N=C/c1c(O)ccc2ccccc12)c1cccc(C(F)(F)F)c1 | 42 | 26 | 70* | nt | 41 | 22
C[C@@H]1CN([C@@H](C)CO)C(=O)Cc2cc(NC(=O)Cn3cnnn3)ccc2O[C@@H]1CN(C)S(=O)(=O)c1ccccc1 | nt | nt | nt | nt | nt | 10
CCCNC(=O)N(C)C[C@@H]1Oc2cc(-c3ccc(C)cc3)ccc2S(=O)(=O)N([C@@H](C)CO)C[C@@H]1C | nt | nt | nt | 19 | nt | -2
Cc1ccccc1OCCOC(=O)c1c(-c2ccccc2)noc1C | 24 | 0 | 28 | 58* | 14 | -7
Cc1ccc(S(=O)(=O)N2CCC(C(=O)N3CCN(c4ccccn4)CC3)CC2)cc1 | -3 | 0 | 23 | nt | 76* | -3
O=C(Nc1cc(F)ccc1F)N[C@@H]1C=C[C@@H](CC(=O)N2CCc3ccccc3C2)O[C@H]1CO | nt | nt | 15 | -2 | nt | -21
N#C/C(=C\c1ccc([N+](=O)[O-])cc1)c1ccccn1 | -76 | -21 | -92 | -88 | -30 | -11
SMILES | TROY NFkB inh | LMP1 NFkB inh | PAX8 inh HTS | EWS-Fli block | TWEAK-Fn14 inh | LGR2 antag
COc1ccc2cc(C#N)c(SCC(=O)N3CCCC3)nc2c1 | -20 | 3 | -26 | nt | -19 | nt
Cn1nnnc1Sc1ncnc2scc(-c3cc4ccccc4o3)c12 | 76* | 62* | 90* | 12 | 103* | 106*
O=C(N[C@H]1CC[C@@H](CCn2cc(-c3ccccc3)nn2)O[C@@H]1CO)c1ccccc1F | nt | nt | 4 | -1 | nt | -4
CCOC(=O)c1cnn(CCOC(=O)c2cccc(F)c2)c1NC(=O)c1cccc(F)c1 | 15 | 4 | 110* | -5 | 4 | 29
Cc1ccc(Cn2ncc3c(N4CCN(c5ccc(C)cc5)CC4)ncnc32)cc1 | 31 | 31 | nt | nt | 61* | nt
O=S(=O)(c1ccc(F)cc1)c1snnc1-c1ccccc1 | 27 | -4 | 58 | 40 | 64* | 58*
O=C(CN1CCOCC1)N[C@H]1CC[C@H](CCNS(=O)(=O)c2ccccc2F)O[C@H]1CO | nt | nt | -1 | -5 | nt | -2
Oc1ccc2ccccc2c1C=NNc1ccccn1 | -44 | 58* | 12 | -24 | 16 | -1
O=C(COC(=O)c1ccccc1)Nc1ncc([N+](=O)[O-])s1 | -16 | -5 | 3 | -22 | 19 | -28
CCc1nnc(NC(=O)c2nc(Cl)ccc2Cl)s1 | -23 | -6 | 10 | nt | -6 | 6
C/C(=N\Nc1nc2ccccc2[nH]1)c1ccc(Cl)s1 | -51 | 43* | -24 | -42 | 6 | -21
COc1ccc(CC(=O)Nc2cccc(-c3nnc(-c4ccc(C)cc4)o3)c2)cc1OC | 64* | 19 | nt | -18 | 102* | 94*
Nc1ccc(C(=O)NN2C(=O)[C@H](Cl)C2c2ccc(Cl)cc2)cc1 (stereo partly specified) | -23 | -9 | -5 | 27 | 65* | -11
C=CC[C@H](CC(=O)N(CCO)Cc1ccccc1)C(=O)N[C@H](COC(=O)[C@@H](CC=C)Cc1ccc(F)cc1)Cc1c[nH]c2ccccc12 | 40 | 3 | 82* | 0 | 60* | nt
CC(C)NC(=O)N(C)C[C@H]1Oc2ncc(-c3cncnc3)cc2C(=O)N([C@H](C)CO)C[C@H]1C | nt | nt | -19 | -5 | nt | 0
O=C(Cc1ccccc1)N1CC[C@H]2[C@H](CO)Nc3ccc(-c4cccc(F)c4)cc3[C@H]21 | nt | nt | 23 | 6 | nt | -10
O=C([C@@H]1Cc2ccccc2CN1)N1CCN(Cc2ccccc2)CC1 | 6 | -9 | -19 | 14 | -12 | -4
COc1ccc(C(=O)Nc2ccc3ncccc3c2)cc1 | 38 | 2 | 27 | 58* | 75* | 59*
CCC(=O)N[C@@H]1CC[C@@H](CCNC(=O)Nc2ccc(F)cc2)O[C@H]1CO | nt | nt | -14 | -2 | nt | -14
O=C(COC(=O)Cc1ccccc1F)Nc1ccc2c(c1)OCO2 | -48 | -4 | 0 | 2 | -14 | 4
CCn1c(NCc2ccc(N(C)C)cc2)nc2ccccc21 | -22 | -4 | nt | nt | -3 | nt

Bioassay records from PubChem.
